Arbovirus anti: blocks arbovirus infection. arbovirus infection cell-based antiviral screen. inhibition, % at 10 µM. 200,000 compounds, 0.37% hits; in the data active = inhibition above about 30%
S1P3 antag-1: S1P3 (human) receptor antagonism | Q99500 | CHO S1P3 NFAT-BLA reporter, FRET fluorescence, antagonist mode | inhibition, % at 4.98 µM | 170,000 compounds, 0.27% hits | AID 485;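 active = inhibition above the plate cutoff, the mean inhibition of test wells on that plate plus 3 SD, cut at about 28% in these data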;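 also: cells challenged with S1P at its EC80 of 0.8 µM; blue over green emission ratio from cleaved BLA substrate after 4 h stimulation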
S1P4 antag: antagonists of human S1P4 receptor; inhibition, % at 4.98 µM; 220,000 compounds, 0.26% hits; S1P4-expressing cells, antagonist mode, reporter read-out; O95977; AID 1510; in the data active = inhibition above about 29%
p97 inhibitor: human p97 ATPase inhibition; 220,000 compounds, 0.42% hits; AID 1481; P55072; recombinant p97 ATPase, Kinase-Glo ATP luminescence, 3 h; inhibition, % at 8 µM; in the data active = inhibition above about 15%
Target sequence (P55072 whole entry, looked up): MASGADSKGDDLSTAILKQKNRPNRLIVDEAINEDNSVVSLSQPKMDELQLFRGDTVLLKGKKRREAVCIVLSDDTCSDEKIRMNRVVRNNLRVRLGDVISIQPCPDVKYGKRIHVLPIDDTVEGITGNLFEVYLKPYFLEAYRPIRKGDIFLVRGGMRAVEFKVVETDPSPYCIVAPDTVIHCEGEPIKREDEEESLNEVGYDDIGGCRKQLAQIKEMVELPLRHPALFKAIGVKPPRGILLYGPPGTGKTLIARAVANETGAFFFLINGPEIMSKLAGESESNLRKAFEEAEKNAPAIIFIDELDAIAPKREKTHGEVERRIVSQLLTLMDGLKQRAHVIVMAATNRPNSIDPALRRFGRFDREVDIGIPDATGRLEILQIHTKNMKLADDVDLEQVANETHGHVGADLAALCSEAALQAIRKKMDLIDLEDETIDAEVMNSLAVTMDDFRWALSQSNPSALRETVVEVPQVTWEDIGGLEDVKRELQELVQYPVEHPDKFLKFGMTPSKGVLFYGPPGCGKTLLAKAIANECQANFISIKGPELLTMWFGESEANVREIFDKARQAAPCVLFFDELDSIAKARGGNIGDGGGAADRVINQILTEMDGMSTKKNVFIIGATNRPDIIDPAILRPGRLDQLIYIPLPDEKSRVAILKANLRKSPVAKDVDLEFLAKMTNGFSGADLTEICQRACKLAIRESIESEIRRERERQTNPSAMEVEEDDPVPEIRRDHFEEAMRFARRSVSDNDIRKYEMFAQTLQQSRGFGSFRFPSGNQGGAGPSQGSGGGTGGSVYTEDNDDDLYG
S1P4 ag: agonists of human S1P4 receptor; O95977; S1P4-expressing cell line, agonist reporter assay; activation, % at 4.98 µM; 220,000 compounds, 0.35% hits; AID 1509; in the data active = activation above about 11%
Redox H2O2 prof: compounds producing H2O2 with reducing agent – biochemical, NIH compound library profiling, artefact control for MLSCN library redox annotation, primary screen. activation, % at 10 µM. 200,000 compounds, 0.03% hits. DTT-dependent redox cycling H2O2, phenol red/HRP absorbance; 100% = 100 µM peroxide control, 0% = buffer;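 active = activation of at least 50% relative to the plate's high and low controls in the primary single-dose screen; inactive = activation below 50%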;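 also: compound incubated with DTT at 0.8 mM final as the reducing agent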
S1P3 antag-2: confirmation of human S1P3 receptor antagonists | 240 compounds, 30% hits | inhibition, % at 4.98 µM | shares compounds with S1P3 antag-1 | CHO S1P3 NFAT-BLA reporter, FRET, antagonist mode | AID 1429;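 active = inhibition above the hit threshold that was computed for the earlier primary screen, cut at about 30% in these data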
Of the large screens only hits and unclear results are named; the others gave an inactive call (follow-up assays come after a bar, where shown). Compounds with a hit are over-represented: about 1.6% of the library has one in this group of screens.

O=C(COCC(=O)NCc1ccccc1)NCc1ccccc1	none
Cc1ccc(S(=O)(=O)NNC(=O)c2sc(=S)n(C)c2C)cc1	none
CCN(CC)c1ccc2cc(-c3nc(-c4ccc(OC)cc4)cs3)c(=O)oc2c1	S1P3 antag-1 42 | S1P3 antag-2 97
CC(C)C(=O)NC(=S)Nc1ccc(S(=O)(=O)Nc2nccs2)cc1	S1P3 antag-1 28 | S1P3 antag-2 inactive
O=C(N/N=C/c1ccc(O)cc1)c1cc(C23CC4CC(CC(C4)C2)C3)[nH]n1	S1P3 antag-1 31 (no result: Arbovirus anti, Redox H2O2 prof) | S1P3 antag-2 35
Cc1cccc(OCC(=O)Nc2ccc3c(c2)nc(CN2CCCCC2)n3C)c1	S1P3 antag-1 30 (no result: Arbovirus anti, Redox H2O2 prof) | S1P3 antag-2 inactive
O=C(O)c1cc(NS(=O)(=O)c2ccc(N3CCCCC3)c([N+](=O)[O-])c2)cc(C(=O)O)c1	none
CC1CCc2c(sc3ncn(CCO)c(=O)c23)C1 (stereo unspecified)	none
O=C(OC(C(=O)Nc1cccc(C(F)(F)F)c1)c1ccccc1)C1CCCCC1 (stereo unspecified)	S1P3 antag-1 37 | S1P3 antag-2 30
Fc1ccc(NC(=S)Nc2cc(-c3ccccc3)[nH]n2)cc1Cl	none
CCc1ccc(Nc2ncc3c(n2)CC(c2ccc(OC)cc2)CC3=O)cc1 (stereo unspecified)	none (no result: S1P3 antag-1)
Cc1ccc(OCC(=O)Nc2ccc([N+](=O)[O-])cc2)cc1	none
O=C(Cc1nnc(NC(=O)Nc2ccccc2F)s1)NCc1ccccc1	none (no result: Arbovirus anti, Redox H2O2 prof)
CC(CC(=O)N1CCN(c2ccc(C(F)(F)F)cn2)CC1)n1ccnc1 (stereo unspecified)	S1P3 antag-1 36 | S1P3 antag-2 inactive
Cc1ccc(NC(=O)C2(c3ccc([N+](=O)[O-])cc3)CCCC2)cc1	S1P3 antag-1 48 | S1P3 antag-2 50
Cc1ccc(C2C(C#N)=C(N)SC(N)=C2C#N)o1	p97 inhibitor 15.3
CCOC(=O)C(C)Oc1cccc2c(=O)n(CC(=O)NCc3ccc(F)cc3)ccc12 (stereo unspecified)	S1P3 antag-1 35 (no result: Arbovirus anti, Redox H2O2 prof) | S1P3 antag-2 inactive
CCOc1cc(S(=O)(=O)NCc2ccncc2)ccc1Cl	S1P3 antag-1 29 | S1P3 antag-2 inactive
CCOc1cc(C)c(C(C)C)cc1S(=O)(=O)NCc1ccccn1	S1P3 antag-1 118
CCCOC(=O)c1ccc(Oc2cn[nH]c2-c2ccc(O)cc2O)cc1	none (no result: Arbovirus anti, Redox H2O2 prof)
CCN(CC)c1ccc2cc(-c3nnc(-c4ccccc4)o3)c(=O)oc2c1	none (no result: S1P3 antag-1)
CCC(=O)OCCNc1cc(Sc2nc3ccccc3s2)c2nonc2c1[N+](=O)[O-]	none (no result: S1P3 antag-1)
CC(=O)Nc1nc(-c2ccc(Cl)cc2)ns1	none
CCCc1nc2ccccc2c(C(=O)OC(C)C(=O)NCc2ccc3c(c2)OCO3)c1CC (stereo unspecified)	S1P3 antag-1 31 | S1P3 antag-2 inactive
CC(=O)c1ccc(NC(=O)C(=O)c2cn(CC(=O)N3CCCCC3)c3ccccc23)cc1	none
Cc1cc(Nc2cccc(Cl)c2)nc(NCc2ccccc2)n1	S1P3 antag-1 32 | S1P3 antag-2 inactive
CCn1nc(C)c(/C=N/NC(=S)Nc2ccc(Cl)cc2Cl)c1C	none
CCOC(=O)C(C)Oc1cccc2c(=O)n(CC(=O)NCc3ccccc3)ccc12 (stereo unspecified)	S1P3 antag-1 37 (no result: Arbovirus anti, Redox H2O2 prof) | S1P3 antag-2 inactive
CC(=O)Nc1ccc(S(=O)(=O)Oc2ccc(C(=S)N3CCC(O)CC3)cc2)cc1	none
C=CC[n+]1ccc(/C=C2\C=Cc3cc(C)ccc3N2CC)c2ccccc21	S1P3 antag-1 30 | S1P3 antag-2 39
CCN=c1scc(C)n1/N=C/c1cc(Br)c(O)c(Br)c1	Arbovirus anti 31
O=[N+]([O-])c1ccc2nc(-c3ccccc3)cc(-c3ccccc3)c2c1	none
N#Cc1c2n(c3c(=S)nc[nH]c13)CCCCC2	Arbovirus anti 31.5 (no result: S1P3 antag-1)
Cc1oc2c(c(=O)c1C)C(=O)CC(c1ccccc1)C2 (stereo unspecified)	none
CCn1nc(C)c(/C=N/NC(=O)Cn2nc(C)cc2C)c1C	none
O=C(O)CSc1nc(-c2ccc(Cl)cc2)nc2c1oc1ccccc12	Arbovirus anti 34.8
COC(=O)C(C)(C)ONC(=O)Nc1ccccc1Cl	S1P3 antag-1 39 | S1P3 antag-2 inactive
COc1ccc(NC(=S)NNC(=O)C2CC2c2ccc(C)cc2)cc1 (stereo unspecified)	S1P3 antag-1 33 | S1P3 antag-2 inactive
CCc1ccc(N(C(=O)c2csnn2)C(C(=O)NC(C)(C)CC)c2cccnc2)cc1 (stereo unspecified)	none
Cc1ccccc1NC(=O)/C=C/c1ccc([N+](=O)[O-])s1	S1P3 antag-1 36 | S1P3 antag-2 42
C/C(Cn1nnc2ccccc21)=N\NC(=O)c1cccc(Br)c1	S1P3 antag-1 29 | S1P3 antag-2 inactive
CCN1/C(=C/c2sc(-c3ccccc3C)c[n+]2C)Sc2ccccc21	S1P3 antag-1 36 | S1P3 antag-2 38
O=C(N/N=C\C=C\c1ccco1)C1COc2ccccc2O1 (stereo unspecified)	S1P3 antag-1 28 (no result: Arbovirus anti, Redox H2O2 prof) | S1P3 antag-2 inactive
Cc1ccc(C)c(S(=O)(=O)N/N=C/c2ccc(N3CCOCC3)cc2)c1	S1P3 antag-1 30 (no result: Arbovirus anti, Redox H2O2 prof) | S1P3 antag-2 inactive
CC[C@@H]1C=C(C)C[C@H](C)C[C@H](OC)[C@H]2O[C@@](O)(C(=O)C(=O)N3CCCC[C@H]3C(=O)O[C@H](/C(C)=C/[C@@H]3CC[C@@H](O)[C@H](OC)C3)[C@H](C)[C@@H](O)CC1=O)[C@H](C)C[C@@H]2OC	S1P3 antag-1 89 | S1P3 antag-2 105
COc1ccc(C(=O)/C=C/c2ccc(OC)c(Cn3nnc4ccccc43)c2)cc1	Arbovirus anti 36.9
Cc1ccc(O)c(-c2cc(-c3ccccc3C)[nH]n2)c1	none
COc1ccc(CNC(=O)CSCc2ccccc2Cl)cc1	none
COc1ccccc1NC(=O)CN1CC(=O)Nc2ccccc21	none
CCOc1ccc2ccccc2c1/C=N/NC(=O)CNC(=O)Cc1ccccc1	none
CCOC(=O)NNc1ccc2nonc2c1[N+](=O)[O-]	p97 inhibitor 20.9 (no result: Arbovirus anti, Redox H2O2 prof)
CCN(CC)CCNC(=O)CCn1c(=S)[nH]c2cc3c(cc2c1=O)OCO3	none (no result: S1P3 antag-1)
CCOC(=O)c1ccc(Oc2cn[nH]c2-c2ccc(O)cc2O)cc1	S1P3 antag-1 29 (no result: Arbovirus anti, Redox H2O2 prof) | S1P3 antag-2 inactive
COc1cc(CNC2CCCCC2OC)cc(OC)c1OC (stereo unspecified)	none
Cc1onc(-c2ccc(Cl)cc2Cl)c1-c1csc(COc2ccccc2)n1	none (no result: Arbovirus anti, Redox H2O2 prof)
